# Assay results from PubChem BioAssay AID422 (Emory University Molecular Libraries Screening Center, 2006).
# Values joined by “and” are separate entries in the source; they are usually repeats but may differ in a detail not shown here. Equal values may be shown once. Hit rate of the full screen: of about 160,000 compounds, about 310 (0.19%) were called active. The list comes from a sample in which actives are over-represented; it also holds similar structures and randomly drawn compounds. A number with no mark means an inactive call. Rule as the data show it: active = inhibition above about 30%; inactive = the rest.
# Molecular target: 14-3-3 protein gamma (Homo sapiens) (UniProt P61981)
# Sequence (P61981 whole entry, looked up): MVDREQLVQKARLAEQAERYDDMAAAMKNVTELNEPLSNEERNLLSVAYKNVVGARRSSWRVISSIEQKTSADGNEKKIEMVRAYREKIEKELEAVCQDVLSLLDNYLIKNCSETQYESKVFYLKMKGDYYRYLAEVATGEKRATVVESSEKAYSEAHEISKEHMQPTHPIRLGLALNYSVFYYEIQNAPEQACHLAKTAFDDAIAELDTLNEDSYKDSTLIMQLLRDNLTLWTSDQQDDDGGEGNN
# Experiment: 14-3-3 gamma/Raf peptide interaction modulators – biochemical, fluorescence polarization, primary screen (AID 422);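 also: 0% = protein plus tracer without compound and 100% = blank with tracer alone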
# Conditions: FP, 14-3-3gamma / TMR-pS259-Raf peptide binding; at 40 µM; active compounds read high
row,SMILES,inhibition
1,O=C(C1CCC(Cn2c(=O)[nH]c3ccccc3c2=O)CC1)N1CCN(Cc2ccccc2)CC1 (stereo unspecified),-3.1%
2,O=C(c1ccco1)N1CCN(c2cccc(Cl)c2)CC1,-9.3%
3,COc1cc([N+](=O)[O-])ccc1NC(=O)C1CC(=O)NC(=Nc2ccc(C)cc2)S1 (stereo unspecified),1.95%
4,COc1ccc(C2C3=C(CCCC3=O)OC3=C2C(=O)CCC3)cc1,0.11%
5,COc1cccc(-c2nn(C)c3sc(C(=O)NCCCOC(C)C)cc23)c1,-12.3%
6,O=C(Nc1ccc(-c2nnc(-c3ccccc3)o2)cc1)C1CCCO1 (stereo unspecified),5.13%
7,CCN(CC)c1ccc2cc(C(N)=O)c(=Nc3ccc(C(N)=O)cc3)oc2c1,3.05%
8,Cc1[nH]c2ccccc2c1C=Nc1ccc(O)cc1,121% (active)
9,CC(NC(=O)C(Cc1ccc([N+](=O)[O-])cc1)N1C(=O)c2ccccc2C1=O)c1ccc(CCBr)cc1 (stereo unspecified),-10.4%
10,Cc1c(Cl)c(C)c([N+](=O)[O-])c(O)c1C=Nc1ccc(Br)cc1C(=O)O,46.9% (active)
11,CC(=O)COc1cc(C)cc2oc(=O)c(Cc3ccccc3)c(C)c12,4.62%
12,Cn1ccnc1SCC(=O)Nc1ccc(F)cc1,-12.9%
13,Cc1cccc(-n2ncc3c(N4CCc5ccccc54)ncnc32)c1,-10.6% and 1.75%
14,COc1ccccc1CNC(=O)c1cc(-c2ccc(Br)s2)nc2ccccc12,-1.85%
15,CC(=O)C1=NN(c2ccccc2)C(c2c[nH]c3ccccc23)N1c1ccc(N2CCOCC2)c(Cl)c1 (stereo unspecified),-3.29%
16,O=C(NCCC1=CCCCC1)c1ccc2c(=O)n(Cc3cccc(Br)c3)c(=S)[nH]c2c1,-9.75%
17,COc1ccc(C)cc1NC(=O)C1(S(=O)(=O)c2ccc(Cl)cc2)CC1,-7.62%
18,CCCCOC(=O)c1cc(-c2ccccc2)nc2ccc(Br)cc12,2.65%
19,Cc1cc2c3c(ccc(N)c3n1)C(=O)c1ccccc1-2,127% (active)
20,CCSCCSc1nc(C)cc(C)n1,-17.9%
21,O=C(Oc1ccc(C2NC(=O)c3c(sc4c3CCCC4)N2)cc1)c1ccccc1 (stereo unspecified),-5.95%
22,CN(C)/C=C1/Nc2ccccc2C1=O,-0.95%
23,Cc1ccc2[nH]cc(C(=O)c3ccccc3)c(=O)c2c1,-15%

row,SMILES,inhibition
1,CC(C)(C)c1ccc(C2SCC(=O)N2c2ccccc2F)cc1 (stereo unspecified),-3.17%
2,O=C(Nc1ccccc1O)c1ccco1,-6.85%
3,Cc1ccc2c(=O)c(CN3CCOCC3)c(C)[nH]c2c1C,-4.4%
4,COC(=O)c1ccccc1NC(=O)CCCn1nc([N+](=O)[O-])c(Cl)c1C,-3.89%
5,Cc1ccc(C2OC3(C(=O)c4ccccc4C3=O)C3C(=O)N(c4ccc(Br)cc4)C(=O)C23)cc1 (stereo unspecified),-39.8%
6,CCOCCn1cnc2sc(C(=O)N3CCN(c4ccccn4)CC3)c(C)c2c1=O,1.28%
7,O=C(Nc1ccccc1C(F)(F)F)c1ccc(SC2CCCCC2)c([N+](=O)[O-])c1,-3.43%
8,S=c1[nH]ncn1-c1cccnc1,40.8% (active)
9,CCSCCOC(=O)C1=C(C)NC(=O)NC1c1ccc(OC)cc1 (stereo unspecified),-1.92%
10,COc1ccc(-c2nc(CS(=O)CC(=O)NCc3ccccn3)c(C)o2)cc1 (stereo unspecified),99.2% (active)
11,CCc1ccc(OCCSc2nc3ccccc3c(=O)[nH]2)cc1,-1.81%
12,O=c1oc2ccc(Cl)cc2cc1-c1cn2cc(Cl)cc(Cl)c2n1,-12.1%
13,COc1ccc2cc(-c3nnc(Nc4ccccc4F)s3)c(=O)oc2c1,-11.4%
14,CN(Cc1ccccc1)S(=O)(=O)c1ccc2c(c1)CCN2C(=O)C1CCC1,-4.53%
15,O=C(Nc1nccs1)c1cc2cc(Cl)ccc2oc1=Nc1ccc(Br)cc1,-1.07%
16,CCNc1cc(Nc2ccccc2)c2c3c(onc13)-c1ccccc1C2=O,-69.4%
17,COc1ccc(-n2ncc3c(N4CCCc5ccccc54)ncnc32)cc1,43.9% (active)
18,O=C(O)c1c[nH]c2ccc(S(=O)(=O)N3CCN(c4cccc(Cl)c4)CC3)cc2c1=O,-20.1%
19,CN1C(=O)c2cccc3c(N)ccc(c23)C1=O,85.5% (active)
20,O=C(OC(c1ccccc1)c1nccc2ccccc12)c1ccc([N+](=O)[O-])cc1 (stereo unspecified),-10%
21,CC(C)c1ccc(NC(=O)c2ccc(F)c(S(=O)(=O)NCc3ccccc3Cl)c2)cc1,-7.39%
22,Cc1ccccc1CN1CCN(CC(=O)NCc2cccs2)C1=O,-7.12%
23,O=C(Nc1nc(-c2cccs2)cs1)c1ccc(S(=O)(=O)N2CCc3ccccc3C2)cc1,-43.5%

row,SMILES,inhibition
1,COC(=O)c1ccc(NC(=O)c2ccco2)cc1,-6.08%
2,O=C(NCCn1cc(SCc2cccc(F)c2)c2ccccc21)c1ccccc1F,0.8%
3,CCCCNC(=O)C1c2ccccc2C(=O)N(C)C1c1c[nH]c2ccccc12 (stereo unspecified),-0.96%
4,Cc1ccc(-c2nc3ccccc3c(C(=O)O)c2C)s1,-5.29%
5,CCOC(=O)c1cc2c(=O)n3ccccc3nc2n(CCCOC)c1=NC(=O)c1cccc(Br)c1,0.86%
6,CCOc1ccccc1C(=O)Nc1ccc(I)cc1C,-132%
7,O=C(O)c1ccc(N2NC(c3ccccc3)=CC2O)cc1 (stereo unspecified),-4.41%
8,Cc1c(Cl)cccc1N1C(=O)C2C3c4ccccc4C(c4ccccc43)C2C1=O (stereo unspecified),1.55%
9,Cc1cc(N2CCOCC2)nc2ccc(NC(=O)c3ccc(F)cc3)cc12,-5.58%
10,O=C1NCCCC1C(=O)NC1CCCCC1 (stereo unspecified),-10.1%
11,O=C(CCSCc1cccc(F)c1)N1CCc2ccccc21,-8.82%
12,CC(=O)Nc1ccccc1Sc1ccc2c3c(cccc13)C(=O)N(c1ccc(C)cc1)C2=O,-10.1%
13,O=C(CCCOc1ccc(Br)cc1)Nc1ncc(Cc2ccc(F)cc2)s1,-2.12%
14,Cc1ccc(-c2cc(C(=O)OCC(C)C)c3cc(C)ccc3n2)cc1,3.92%
15,Cc1ccc(-c2nnc(NCc3ccccc3)c3ccccc23)cc1S(=O)(=O)N1CCOCC1,-13.1%
16,Cc1cc(NCCN2CCCCCC2)n2c(nc3ccccc32)c1C#N,-60.5%
17,CN(C)c1ccc(Nc2cc(N3CCCC3)c3noc4c3c2C(=O)c2ccccc2-4)cc1,-88.4%
18,CCC(=O)N1CCc2cc(S(=O)(=O)CCC(=O)N3CCN(c4cccc(OC)c4)CC3)ccc21,3.36%
19,CCCCN(CC)C(=O)C1c2cc(OC)c(OC)cc2C(=O)N(C)C1c1ccccc1F (stereo unspecified),-7.13%
20,CN1C(=O)c2ccccc2C(C(=O)N2CCC(Cc3ccccc3)CC2)C1c1c[nH]c2ccccc12 (stereo unspecified),6.73%
21,CCOc1cc2c(cc1OCC)C1C(C(=O)NCCN3CCOCC3)c3ccccc3C(=O)N1CC2 (stereo unspecified),8.01%
22,COc1cccc(C=Nc2cccc(C(=O)Nc3cccc4ccccc34)c2)c1O,2.57%
23,CC(C)(C)c1ccc(C(=O)NCc2n[nH]c(=S)n2-c2cccc(C(F)(F)F)c2)cc1,4.88%

row,SMILES,inhibition
1,CC1=C(C(=O)OCC2CCCO2)C(c2ccccc2Cl)C2=C(CCCC2=O)N1 (stereo unspecified),-2.91%
2,CCC(C(=O)Nc1c2c(nn1-c1ccc([N+](=O)[O-])cc1)CSC2)c1ccccc1 (stereo unspecified),-13.7%
3,COc1ccc(C2C=C(c3ccc(-c4ccccc4)cc3)Nc3ncnn32)cc1 (stereo unspecified),-7.71%
4,Cc1cccc2cc(C#N)c(N3CCCC3)nc12,-5.89%
5,Cc1c(Cl)cccc1NC(=O)c1cc(S(=O)(=O)N2CCC(C)CC2)ccc1F,-5.5%
6,CC(C)CN(CC(C)C)S(=O)(=O)c1ccc(Br)cc1,-5.87%
7,O=C(COc1ccc(C2CCCCC2)cc1)Nc1ccc(-c2nc3ncccc3o2)cc1,-12.3%
8,CSCCC(NS(=O)(=O)c1cccs1)C(=O)Nc1ccc(F)cc1 (stereo unspecified),-1.64%
9,COc1ccc(N=Cc2c(O)[nH]c3ccccc23)cc1OC,-6.05%
10,COc1ccc(NC(=O)c2cc([N+](=O)[O-])ccc2Cl)cc1OC,-12.3%
11,O=C(Nc1ccc(-c2nnc(-c3ccccc3)o2)cc1)c1ccc(Br)o1,116% (active)
12,O=C1NC(c2ccc(Cl)cc2)C(C(=O)c2ccccc2)C(O)(C(F)(F)F)N1 (stereo unspecified),9.54%
13,COc1cc2c(=O)n(CC3CCCO3)c(=O)n(CC(=O)c3ccc(Br)cc3)c2cc1OC (stereo unspecified),-0.78%
14,O=C(Nc1ccc(-c2nc3ccc(NC(=O)c4ccc(Br)o4)cc3[nH]2)cc1)c1ccc(Br)o1,-23.6%
15,O=C(OCCN1C(=O)c2ccccc2C1=O)c1ccc([N+](=O)[O-])cc1,5.13%
16,Cc1ccc2nc3c(nc2c1)C(=O)c1ccccc1C3=O,-16.2%
17,CCCC(=O)N(c1ccc2oc(C)c(C(=O)OC)c2c1)S(=O)(=O)c1cc([N+](=O)[O-])ccc1C,-23.1%
18,Cc1cc(OCC(=O)Nc2ncc(S(=O)(=O)c3ccc([N+](=O)[O-])cc3)s2)cc(C)c1Cl,-4.64%
19,Cc1cc2c(c(=O)[nH]1)C(=O)NC2=O,-1.31%
20,C=C(C)Cn1c(-c2ccc(N(C)C)cc2)nc2ccccc21,-2.28%
21,COC(=O)C1=C(C)NC2=C(C(=O)CC(c3ccccc3Cl)C2)C1c1ccc2c(c1)OCO2 (stereo unspecified),-2.26%
22,CCOc1ccc(S(=O)(=O)NC2CCCC2)c2cccnc12,-6.1%
